# From PubChem
# aSyn UTR act – Activators via SNCA 5'UTR binding, MLPCN | alpha-synuclein 5'UTR reporter, activators screen | activity score, % (tested at 7.5 µM), hits read low | 7.1% of 300,000 active; in the data active = activity score below about -60%
# * = called active by the depositor. The list is a sample of the results.
SMILES,aSyn UTR act
Cc1occc1C(=O)NCCc1ccc(Cl)cc1,-124.6*
COc1ccc(-c2nnc(SCC(=O)Nc3cccc(Cl)c3)o2)cc1,-179.0*
COc1cccc(OCc2nc3ccccc3[nH]2)c1,-136.9*
O=C(Nc1ccc(N2CCOCC2)cc1)c1cc2c(s1)CCCC2,-68.9*
Fc1ccccc1/C=N/Nc1ncnc2nc[nH]c12,-62.5*
O=C(OCn1ncc(Cl)c(Cl)c1=O)c1ccc(C(F)(F)F)cc1,-117.3*
O=C(N/N=C/c1ccc[nH]1)c1ccc(COc2cccc3cccnc23)cc1,104.0
CSc1ccccc1NC(=O)c1ccc(Br)o1,-78.3*
CCC(=O)Oc1ccc(NC(=O)CSCc2ccccc2)cc1,-105.8*
O=C(CSc1cccs1)Nc1ccc2ccccc2c1,-125.7*
COc1ccc2c(C(=O)CN3CCC(C)CC3)c[nH]c2c1,-76.0*
Oc1c(C(Nc2cccc(C(F)(F)F)c2)c2ccncc2)ccc2cccnc12 (stereo unspecified),81.9
O=C(CN(c1ccc(Cl)cc1)S(=O)(=O)c1ccc(Cl)c([N+](=O)[O-])c1)NCCc1ccccc1,105.8
CCCc1cc(C(=O)Nc2cccc(Cl)c2C)no1,-150.0*
CCc1ccc(C2C(=O)c3ccccc3C2=O)cc1,-74.3*
c1ccc(CCNc2ncnc3nc[nH]c23)cc1,-113.0*
Cc1nc2ccccc2nc(=O)c1NNc1ccccc1,-240.8*
Cc1c(CCC(=O)N2CCC(C(=O)O)CC2)c(=O)oc2cc3oc4c(c3cc12)CCCC4,74.1
CCN(CC)c1ccc(NC(=O)CCCCC(=O)Nc2ccc(N(CC)CC)cc2)cc1,62.8
Cn1nc(-c2ccccc2)cc1NC(=O)C1CCCCC1,-69.5*
O=C(/C=C/c1ccccc1)NCCC1=CCCCC1,-193.8*
Cc1cc(=O)[nH]c(N/N=C/c2cc(C)n(CC(F)(F)F)c2C)n1,-89.3*
Cn1c2ccccc2c(=O)c2cc(C#CC3(O)CCCCC3)ccc21,76.9
c1ccc(CSc2nnc(SCc3ccccn3)s2)nc1,-118.4*
Cc1[nH][nH]c(=O)c1C=Nc1ccc(C(F)(F)F)cc1,-77.4*
SMILES,aSyn UTR act
O=C1C=C(Nc2ccc(O)cc2)C(=O)c2ccccc21,67.5
Cc1cccc(-c2cc3nc4c(c(N5CCOCC5)n3n2)CCCC4)c1,-113.8*
COc1cc(OC)c(OC)cc1/C=C/c1cc(C(F)(F)F)[nH]c(=O)n1,-121.1*
COc1ccc(NC(=O)c2noc3c2CCCCC3)cc1,-100.4*
O=C(COC(=O)/C=C/c1ccccc1Cl)NCCNC(=O)COC(=O)/C=C/c1ccccc1Cl,-63.0*
C/C(=N\NC(=O)c1ccccc1)c1ccc(N2CCCCC2)cc1,-86.3*
CNC(=O)c1cc2c(s1)-c1ccccc1CC2,-132.9*
Cc1c(C(=O)Nc2cnccn2)oc2ccccc12,-106.9*
CCOc1ccc(-c2ccc(SC)nn2)cc1,75.6
Nc1ccc(-c2nnn(Cc3ccccc3F)n2)cc1,-70.7*
CCOC(=O)CN1C(=O)S/C(=C/c2cc(C)n(-c3ccccn3)c2C)C1=O,-149.8*
CN(C)c1ccc(/C=C/C(=O)c2cc(Cl)ccc2O)cc1,-95.8*
N#Cc1ccc(C(=O)NC2CCCCCCC2)cc1,-131.9*
O/N=C(/CCc1ccccc1)c1ccc2c(c1)OCCO2,-119.8*
Cc1ccc(C(=O)Nc2ccc(N3CCCC3)cc2)cc1,-160.1*
COc1ccccc1-c1nnc(NC(=O)C2=COCCO2)o1,-74.6*
COc1ccccc1-c1cc(C(=O)NCCc2ccccc2)no1,-114.3*
CCSc1nnc(NC(=O)C(C)(C)C)s1,-107.1*
CC(=O)C(Sc1nn(C)c(=S)s1)C(=O)Nc1ccccc1 (stereo unspecified),-99.2*
COc1ccc(CNC(=O)CSCc2ccccc2Cl)cc1,-61.7*
Cc1cs/c(=N/C(=S)Nc2ccccc2)n1C,-114.5*
Cc1ccc2c(CN(C)Cc3cccc(F)c3)cc(=O)oc2c1,-123.6*
CCCCCCNC(=O)Nc1ccccc1,-88.4*
Cn1cnc2c(N/N=C/c3cccs3)ncnc21,-66.9*
CCCCn1cnc2c(sc3nc4c(cc32)CSC(C)(C)C4)c1=O,-104.2*
SMILES,aSyn UTR act
Cc1cc2cc(CN(Cc3ccco3)S(=O)(=O)c3c(C)ccc4nsnc34)c(=O)[nH]c2cc1C,88.9
Cc1ccccc1C(=O)N/N=C/c1ccsc1C,-147.5*
Nc1nnn(CC(=O)N/N=C/C=C/c2ccccc2)n1,-86.8*
O=C1NC(=O)/C(=C\c2ccc(O)cc2O)S1,-77.4*
O=C(N/N=C\c1ccco1)Nc1cccc(Cl)c1,-131.3*
O=C(Nc1ccc2nc3n(c(=O)c2c1)CCCC3)c1cccc(F)c1,-81.8*
COc1ccc([C@@H](C)NC(=O)c2ccc3oc(C(C)C)nc3c2)cc1,-70.5*
COC(=O)c1ccc(N=Cc2c(-c3ccccc3)[nH][nH]c2=O)cc1,-215.5*
Cc1ccc(Nc2ccc(S(=O)(=O)N3CCOCC3)cc2[N+](=O)[O-])c(C)c1,-62.1*
Cc1ccc(O)c(C(=O)/C=C/c2ccc3c(c2)OCCCO3)c1,-188.4*
COc1cccc(/C=N/Nc2nnc3c(n2)[nH]c2ccccc23)c1OC,-83.7*
O=C(COc1ccc(F)cc1)c1ccc2c(c1)CCCC2,-133.5*
C=CCN(C(=O)C1=NN(C2CCS(=O)(=O)C2)C(=O)CC1)c1nc(-c2ccc([N+](=O)[O-])cc2)cs1 (stereo unspecified),-134.7*
CC1(C)COC(c2coc3ccccc3c2=O)OC1,-96.7*
O=C(CCc1nnc(-c2ccc(-c3ccccc3)cc2)o1)NCCc1ccccn1,90.3
O=C(Nc1ccccc1)N1CC=C(c2ccccc2)CC1,-176.9*
CC(C)c1ccc(CNc2ncccn2)cc1,-127.7*
N#C/C(=C\Nc1ccccc1O)c1nc2ccccc2o1,-111.8*
Oc1c(N=Nc2ccccc2)sc2ccccc12,-191.6*
O=C(Nc1ccc(CN2CCOCC2)cc1)c1ccc(F)cc1,-116.8*
NC(=O)c1c(NC(=O)c2ccc(F)cc2Cl)sc2c1CCC2,-96.1*
O=C(NCCSCc1ccco1)Nc1cccc(Cl)c1,-125.6*
CC(/C=N/N1CCN(c2ccccn2)CC1)=C\c1ccccc1,-133.7*
O=C(Nc1ncc(Cc2cccc(Cl)c2)s1)c1cccs1,-192.4*
N#C/C(=C\c1ccc([N+](=O)[O-])cc1)c1nc(C2CC2)cs1,-83.8*
SMILES,aSyn UTR act
COc1ccc(-c2nc(C#N)c(NCC3CCCO3)o2)cc1OC (stereo unspecified),-74.3*
Fc1ccccc1-n1cc(-c2ccccc2)[nH]c1=S,-99.5*
COc1ccccc1CCc1nnc(CCC(=O)N(C)Cc2cccc3cnccc23)o1,-131.5*
CC(=O)Nc1cc(C)nn1-c1nc2ccccc2s1,-177.6*
CCCCn1cnc2c(cnn2-c2ccc(F)cc2)c1=O,-123.4*
CCN(CC)c1ccc(/C=N/NC(=O)c2c(Cl)cnn2C)c(O)c1,90.0
CN(C)CCCNC(=O)c1ccc(-c2nc(-c3ccc(Cl)cc3)cs2)cc1,117.6
CC1CCCC(C)N1CCCNC(=O)c1ccc2nc(N3CCCCC3)sc2c1 (stereo unspecified),-237.4*
CCCn1cnc2c(sc3nc4c(cc32)CSC(C)(C)C4)c1=O,-104.6*
Nc1c(Cl)ncnc1N/N=C/c1ccnc2ccccc12,-68.0*
C#Cc1ccc([C@@H]2C=C(C(=O)N3CCN(Cc4ccccc4)CC3)O[C@H](OCCCCO)C2)cc1,98.8
CC1CCN(c2ccc(NC(=O)c3cccnc3)cc2)CC1,-148.7*
CN(C)c1ccc(C(=O)/C=C/c2cccnc2)cc1,-167.3*
